Assay outcomes: PubChem BioAssay, National Center for Advancing Translational Sciences (NCATS)
The entries come from a sample that favours hits as a whole.
Lassa entry inh = Lassa virus entry inhibition. Lassa virus pseudotype entry inhibition, cell reporter. Potency, µM (top dose mostly 37.9 µM), for the others: at the highest dose activity change, negative = inhibition, usual class: inhibitors. 1.2% of 300,000 active; calls by dose curve; tested in HEK293 cells; note: potency is the fitted concentration of half-maximal effect; % is set by controls: 0 for no effect and ±100 for the full control effect; nearly all actives have a fitted effect of over 50% in size
AMA1-RON2 inh = inhibitors of Plasmodium falciparum AMA1-RON2 interaction. AlphaScreen AMA1-biotinylated RON2 peptide binding. 0.2% of 360,000 active. Potency, µM (titrated, usually from 58.2 µM), inactives show top-dose activity change, negative = inhibition, hits mostly inhibitors; active = well fitted inhibition curve with a large enough effect; inconclusive = small, poorly fitted or top-dose-only effect; inactive = no such curve, though single readings can be large or run the other way;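 note: potency is the fitted concentration of half-maximal effect; 0% = vehicle wells and -100% = peptide control; nearly all actives have a fitted effect of over 45% in size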
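AMA1 (3D7) with his tag at 25 nM final met compounds first, then biotinylated RON2 peptide at 25 nM; detection used donor plus acceptor beads, 10 µg/mL apiece, read by AlphaScreen after 30 min at room temperature.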
Shiga toxin inh = blocks Shiga toxin action in Vero cells. Vero cells, Shiga toxin protein synthesis inhibition reporter. inhibition, % at 38.7 µM. 9.2% of 290,000 active. AID 2315; in the data active = inhibition mostly above about 28%, no sharp cut-off; inactive = mostly below about 43%; note: 0% is about no effect
CHX counter = counter-screen for Shiga toxin inhibitors: cycloheximide protein synthesis inhibition. cell reporter, cycloheximide protein synthesis inhibition counterscreen. max response, %. 12% of 300,000 active. AID 2314; in the data active = max response mostly above about 13%, no sharp cut-off; inactive = mostly below about 14%; note: read at 38.3 µM for the half of the compounds with a filed dose; 0% is about no effect
Marburg entry inh = Marburg virus entry inhibition; Potency, µM (top dose mostly 37.8 µM), for inactives: top-dose activity change, negative = inhibition, actives largely listed as inhibitors; 1.8% of 300,000 active; AID 540276; Marburg virus pseudotyped entry inhibition, cell reporter; calls by dose curve; tested in HEK293 cells; note: potency is the fitted concentration of half-maximal effect; % is set by controls: 0 for no effect and ±100 for the full control effect
An asterisk follows results filed as active; u = inconclusive; x = no result given; ! = a repeat was not active; [ ] = remark or other dose.

SMILES	Lassa entry inh	AMA1-RON2 inh	Shiga toxin inh	CHX counter	Marburg entry inh
CC(NC(=O)c1cc(S(=O)(=O)N2CCOCC2)ccc1N1CCCC1)c1ccc(Cl)c(Cl)c1 (stereo unspecified)	u	12.1%	x	x	u
CCOC(=O)c1cc(C(=O)Nc2ccccc2F)nn1C	u	8.3%	72.0*	37.2*	u
Oc1ccc(C2=NNC(c3ccc(O)cc3)=NN2)cc1	-10.6%	-7.5%	-12.9	-4.7	14.8%
O=C1c2cccc(Sc3ccccc3)c2C(=O)c2c(Sc3ccccc3)cccc21	13.6%	u	30.7	8.6	0.6%[46.1 µM]
COc1ccccc1NS(=O)(=O)c1cccc(NC(=O)Cc2cccs2)c1	16.4µM*	-8.8%	-17.9	-2.4	-20.6%
Cc1ccc(CCNC(=O)c2cccc(Nc3nc4ccccc4nc3-n3nc(C)cc3C)c2)cc1	1.1%[46.1 µM]	x	x	x	4.8%[46.1 µM]
O=[N+]([O-])c1cccc(-n2nnnc2CN2CCCC2)c1	-9.2%	1.5%	1.7	7.7	u
CC1(C)Cc2c(sc3nc4n(c(=O)c23)CCC4)CO1	1.6%	28.3%	-0.9	7.9	13.6%
O=C(/C=C/c1ccco1)Nc1ccc2nc3n(c(=O)c2c1)CCCC3	x	-19.4%	65.8*	51.6*	x
O=[N+]([O-])c1ccc2c(c1)Cc1cc(O)ccc1-2	11.4%	1.3%	x	x	u
Clc1cccc(N/N=C/c2ccncc2)c1	10.2%	-17.7%	19.9	30.5*	u
CNC(=S)N=Nc1c(O)[nH]c2ccccc12	11.5%	30.5%	17.0*	6.4	7.3%
COc1ccc(-c2nnc3sc(COc4ccccc4)nn23)cc1	-6.1%	2.4%	-10.9	-2.8	16.4%
Cc1cccc(Sc2ccc([N+](=O)[O-])cn2)c1	13.8%	-18.3%	13.6	-0.6	-25.0%
CCC1CSC(Nc2ccc(C(=O)/C=C/c3ccc(Br)cc3)cc2)=N1 (stereo unspecified)	u	5.2%	56.9*	48.9*	u
COc1cc(/C=C2/C(=N)N3N=C(CC(=O)N4CCOCC4)SC3=NC2=O)ccc1OCc1ccccc1	x	0.6%	35.2*	20.6*	x
NC(=O)c1cc(-c2ccccc2)sc1NC(=O)CN1CCCCC1	u	3.7%	35.7	11.5*	6.31µM*
C[C@@H](C(=O)Nc1ccc(SC(F)F)cc1)N1C(=O)C2CCCCC2C1=O (stereo partly specified)	2.6%	-9.8%	x	x	17.6%
Cc1ccccc1CC(=O)N1CCN(C(=O)c2ccco2)CC1	x	-11.2%	-14.8	1.7	x
O=C(N/N=C1\CCCCc2ccccc21)c1ccccn1	u	63.3%	89.9*	44.0*	u
CC(C)(C)NC(=O)C(OC(=O)c1cccs1)c1ccccc1 (stereo unspecified)	x	-8.4%	1.7	22.2*	x
Clc1ccc(-n2ncc3c(N4CCCCCC4)ncnc32)cc1	x	0.0%	32.6	21.2*	x
C=C1C2(C(=O)Nc3ccc(SC(F)F)cc3)CCC(C2)C1(C)C (stereo unspecified)	-8.5%	-3.0%	-5.0	-3.8	15.1%
CCCOc1ccc(-c2nn(-c3ccccc3)cc2C2NC(=O)NC(C)=C2C(=O)OC(C)C)cc1 (stereo unspecified)	-29.9%[46.1 µM]	x	x	x	u
CCNC(=O)C1(C)CCN(C(=O)c2ccccc2OC)C1 (stereo unspecified)	x	-5.4%	x	x	x
SMILES	Lassa entry inh	AMA1-RON2 inh	Shiga toxin inh	CHX counter	Marburg entry inh
COc1cccc(OC)c1C(=O)OCC(=O)NC1CCCCCC1	x	5.0%	x	x	x
CCOC(=O)c1cc(NC(=O)Nc2ccccc2OC)c(C)nc1C	-17.3%	-25.7%	-3.8	0.6	-0.7%
COc1ccc(C(=O)/C=C/Nc2ccc(S(=O)(=O)Nc3cccc(C(C)=O)c3)cc2)cc1	u	-2.5%	93.4*	39.1*	u
Cc1ccc2nc(N(CCCN(C)C)C(=O)c3ccc(S(=O)(=O)N4CCCCCC4)cc3)sc2c1	u	-9.9%	-7.2	-3.5	u
Cc1ccc(/C=N/NC(=O)c2ccc3c(c2)OCCO3)s1	u	-13.0%	55.2*	37.9*	u
Cc1cccc2nc(-c3ccccn3)c(Nc3ccccc3)n12	11.2µM*	x	x	x	u
Cc1cccc(NC(=S)N2CCN(S(=O)(=O)c3cccc(F)c3)CC2)c1	-0.3%	22.4%	6.4	8.6	u
CCOC(=O)c1ccc2[nH]c3c(c2c1)CCCC3O (stereo unspecified)	-23.1%	-11.4%	35.0	23.9*	22.7%[46.1 µM]
Clc1ccccc1-c1nc2ccccc2[nH]1	u	0.6%	81.4*	52.9*	u
O=C(C1CC1)N1CCN(c2nc3c(F)cc(F)cc3s2)CC1	-2.4%[46.1 µM]	x	x	x	x
Cc1cc(C)nc(SCc2cccc(C(=O)O)c2)n1	-10.6%	0.4%	19.3	-3.0	1.0%
Cc1ccccc1Nc1c(-c2ccc(O)cc2)nc2c(C)cccn12	-11.8%[46.1 µM]	x	x	x	8.0%[46.1 µM]
COc1ccc(C(=O)Nc2ccc3c4c(cccc24)CC3)cc1	u	-5.9%	72.7	32.0*	-0.6%
Cc1ccc2nc(NC(=O)CCNS(=O)(=O)c3ccc(Br)s3)sc2c1	2.6%	-4.0%	66.9	25.6*	5.7%
COc1ccc(OCC(=O)Nc2c(C)ccc3nsnc23)cc1	0.6%	-4.5%	-1.5	1.3	-5.0%
COc1ccc(OC)c(CCNC(=O)Cn2cccc2C(=O)c2ccccc2)c1	x	3.3%	-9.7	-1.3	x
COc1ccc(C(OCC(O)CNCCc2ccccc2)c2ccc(OC)cc2)cc1 (stereo unspecified)	u	-11.2%	-1.7	-5.8	u
O=C(CC1SC(N2CCCC2)=NC1=O)Nc1ccc(C(=O)NCc2ccc(F)cc2)cc1 (stereo unspecified)	7.0%	-2.2%	x	x	-1.4%[46.1 µM]
Cn1cnc2c(N/N=C/c3cccs3)ncnc21	u	61.9%	37.9*	30.9*	u
COc1ccc(/C=C/c2nnc(NC(=O)COc3ccc(C)cc3)s2)cc1	-3.0%	7.3%[2.32 µM]	-9.3	13.9*	-14.5%
Cc1cc(C)nc(NS(=O)(=O)c2ccc(N/C=C/C(=O)c3ccc(Cl)c(Cl)c3)cc2)n1	11.4%	10.5%[11.6 µM]	-3.4	-5.4	22.9%
COC(=O)CN1C(=O)S/C(=C/c2cc(C)n(C)c2C)C1=O	0.7%	-0.8%	35.4*	28.3*	u
COC(=O)C1=C(C)NC(=O)/C1=C\c1cc(C)n(-c2ccccc2C)c1C	u	-17.3%	-10.4	-5.5	-3.7%
O=[N+]([O-])c1ccc(NS(=O)(=O)c2ccc(Cl)c(Cl)c2)cc1	x	0.1%	x	x	x
O=C(CSc1ncccn1)NCc1cccc(Cl)c1	x	-3.6%	95.0*	42.0*	x
SMILES	Lassa entry inh	AMA1-RON2 inh	Shiga toxin inh	CHX counter	Marburg entry inh
NC(=O)c1ccccc1OCC(=O)N1CCCc2ccccc21	-5.0%[46.1 µM]	-1.6%	74.3*	25.6*	u
Cc1cc(C(=O)NC2CCCc3c2cnn3-c2ccc(C)c(C)c2)no1 (stereo unspecified)	x	-5.4%	18.6	14.6*	x
COc1cccc(OC)c1C(=O)Nc1cccc(S(=O)(=O)Nc2ccccc2Cl)c1	x	-6.3%	x	x	x
O=C(OCC(=O)N1CCc2ccccc2C1)c1cccnc1Cl	27.4%	2.9%	114.1*	35.6*	10.1%
COc1ccc(OC)c(NC(=O)/C=C/c2ccccc2[N+](=O)[O-])c1	-0.8%	-14.8%	-26.2	13.2	0.2%
Cc1cc(C)c2c(c1)SC1=NC(c3ccccc3)(C(F)(F)F)NC(=O)N12 (stereo unspecified)	u	8.6%	36.3	23.7*	14.6%
